{"source": "PubChem BioAssay", "key": {"[1]": {"target": "Nuclear receptor coactivator 3 (Homo sapiens) (UniProt Q9Y6Q9)", "sequence (Q9Y6Q9 whole entry, looked up, the tested form may be a part)": "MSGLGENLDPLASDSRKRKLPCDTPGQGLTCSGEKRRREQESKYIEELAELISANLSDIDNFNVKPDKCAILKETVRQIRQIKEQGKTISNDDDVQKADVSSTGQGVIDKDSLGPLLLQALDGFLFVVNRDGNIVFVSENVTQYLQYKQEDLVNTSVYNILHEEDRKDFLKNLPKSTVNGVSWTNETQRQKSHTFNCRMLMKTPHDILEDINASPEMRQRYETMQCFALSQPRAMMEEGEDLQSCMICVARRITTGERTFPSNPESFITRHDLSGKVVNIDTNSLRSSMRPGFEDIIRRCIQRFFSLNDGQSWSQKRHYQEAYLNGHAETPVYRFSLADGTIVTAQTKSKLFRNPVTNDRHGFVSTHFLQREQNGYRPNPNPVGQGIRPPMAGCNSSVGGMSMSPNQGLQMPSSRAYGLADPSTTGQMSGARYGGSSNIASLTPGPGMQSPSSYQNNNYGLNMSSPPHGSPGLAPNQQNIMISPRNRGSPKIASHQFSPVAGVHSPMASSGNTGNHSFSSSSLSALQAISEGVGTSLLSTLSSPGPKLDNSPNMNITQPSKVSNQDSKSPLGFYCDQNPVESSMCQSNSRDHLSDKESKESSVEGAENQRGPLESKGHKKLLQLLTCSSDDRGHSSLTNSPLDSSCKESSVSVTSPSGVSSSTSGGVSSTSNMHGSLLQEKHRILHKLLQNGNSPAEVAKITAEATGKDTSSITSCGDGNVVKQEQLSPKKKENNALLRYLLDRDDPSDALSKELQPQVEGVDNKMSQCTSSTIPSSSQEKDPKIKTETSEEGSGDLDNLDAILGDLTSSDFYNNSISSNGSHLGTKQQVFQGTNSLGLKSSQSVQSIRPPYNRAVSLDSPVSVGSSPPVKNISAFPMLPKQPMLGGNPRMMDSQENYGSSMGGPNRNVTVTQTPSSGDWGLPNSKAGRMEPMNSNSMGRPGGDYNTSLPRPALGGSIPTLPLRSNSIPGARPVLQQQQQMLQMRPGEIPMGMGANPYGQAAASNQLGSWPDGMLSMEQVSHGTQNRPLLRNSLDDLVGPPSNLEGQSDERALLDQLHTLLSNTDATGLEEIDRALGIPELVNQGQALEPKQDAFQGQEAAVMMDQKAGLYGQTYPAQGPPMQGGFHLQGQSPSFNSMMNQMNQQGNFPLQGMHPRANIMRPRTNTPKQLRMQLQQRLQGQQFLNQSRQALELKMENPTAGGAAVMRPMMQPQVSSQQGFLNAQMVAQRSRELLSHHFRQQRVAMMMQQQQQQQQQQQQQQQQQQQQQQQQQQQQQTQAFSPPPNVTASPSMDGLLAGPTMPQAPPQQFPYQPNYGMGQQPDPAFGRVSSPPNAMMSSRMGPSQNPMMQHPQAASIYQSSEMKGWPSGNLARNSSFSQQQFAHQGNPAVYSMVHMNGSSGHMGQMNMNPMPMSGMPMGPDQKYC", "assay": "NCOA3 GAL4-fusion reporter inhibition – cell-based, luminescence, quadruplicate, confirmation (AID 588792;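 active = mean inhibition over 43.08%, the solvent-only control mean plus 3 SD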;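 note: 0% = DMSO treated cells and 100% = gossypol at 36 µM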)", "settings": "HEK293 GAL4-SRC3 luciferase reporter, at 3.6 µM, active compounds read high"}, "[2]": {"system": "transactivating tegument protein VP16 (Human herpesvirus 1), Gal4-VP16 luciferase reporter", "assay": "repression of VP16-driven luciferase reporter – cell-based, luminescence, high throughput, counter-screen for SRC3 inhibitor project (AID 588794; in the data active = inhibition above about 30%)", "settings": "mammalian cells, at 3.6 µM, active compounds read high"}, "[3]": {"system": "transactivating tegument protein VP16 (Human herpesvirus 1)", "assay": "compounds suppressing VP16-driven luciferase signal – cell-based, luminescence, single concentration, counter-screen for SRC2 inhibitor project (AID 652007; in the data active = inhibition above about 36%)", "settings": "cell-based VP16 transactivation luciferase reporter, at 8.9 µM, active compounds read high"}, "[4]": {"target": "Nuclear receptor coactivator 2 (Homo sapiens) (UniProt Q15596)", "sequence (Q15596 whole entry, looked up, the tested form may be a part)": "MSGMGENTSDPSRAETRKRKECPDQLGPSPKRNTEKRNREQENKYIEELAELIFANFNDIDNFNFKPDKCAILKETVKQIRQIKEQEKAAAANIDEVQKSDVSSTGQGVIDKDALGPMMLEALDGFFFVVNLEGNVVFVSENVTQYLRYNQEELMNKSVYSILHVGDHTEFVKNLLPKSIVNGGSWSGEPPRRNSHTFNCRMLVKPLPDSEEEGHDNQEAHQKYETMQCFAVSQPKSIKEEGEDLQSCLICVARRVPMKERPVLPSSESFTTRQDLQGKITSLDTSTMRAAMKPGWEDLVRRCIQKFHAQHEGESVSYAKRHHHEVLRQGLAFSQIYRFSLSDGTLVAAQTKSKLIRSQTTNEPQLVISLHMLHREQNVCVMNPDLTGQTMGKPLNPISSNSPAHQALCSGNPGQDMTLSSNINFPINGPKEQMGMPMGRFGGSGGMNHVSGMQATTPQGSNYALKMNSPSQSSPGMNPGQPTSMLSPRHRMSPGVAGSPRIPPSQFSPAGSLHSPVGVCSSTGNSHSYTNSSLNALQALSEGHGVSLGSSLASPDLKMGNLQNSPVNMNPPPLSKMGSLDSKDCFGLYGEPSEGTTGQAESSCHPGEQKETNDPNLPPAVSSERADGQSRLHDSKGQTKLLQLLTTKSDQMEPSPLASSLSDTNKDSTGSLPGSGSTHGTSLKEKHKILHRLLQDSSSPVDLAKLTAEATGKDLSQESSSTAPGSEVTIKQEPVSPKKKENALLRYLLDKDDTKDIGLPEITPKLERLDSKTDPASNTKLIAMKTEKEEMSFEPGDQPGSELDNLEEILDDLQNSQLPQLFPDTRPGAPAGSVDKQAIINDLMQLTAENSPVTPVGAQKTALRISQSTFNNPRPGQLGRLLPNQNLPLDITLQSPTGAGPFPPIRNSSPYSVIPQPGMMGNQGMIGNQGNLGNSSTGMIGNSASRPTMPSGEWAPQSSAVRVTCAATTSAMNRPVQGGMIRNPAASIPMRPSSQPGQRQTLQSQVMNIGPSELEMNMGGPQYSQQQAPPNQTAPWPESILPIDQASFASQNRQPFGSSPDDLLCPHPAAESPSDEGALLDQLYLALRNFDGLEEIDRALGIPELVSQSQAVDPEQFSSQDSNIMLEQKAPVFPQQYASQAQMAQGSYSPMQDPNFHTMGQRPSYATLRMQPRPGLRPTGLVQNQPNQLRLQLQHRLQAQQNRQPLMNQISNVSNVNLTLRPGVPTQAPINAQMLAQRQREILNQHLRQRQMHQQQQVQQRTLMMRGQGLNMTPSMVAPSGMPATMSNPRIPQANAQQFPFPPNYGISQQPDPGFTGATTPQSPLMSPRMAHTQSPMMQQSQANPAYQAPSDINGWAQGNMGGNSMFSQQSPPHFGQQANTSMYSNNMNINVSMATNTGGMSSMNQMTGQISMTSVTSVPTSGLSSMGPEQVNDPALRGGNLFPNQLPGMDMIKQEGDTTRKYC", "assay": "inhibition of GAL4-SRC2 driven luciferase expression – cell-based, luminescence, HEK293, triplicate, confirmation (AID 652008;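 active = mean inhibition above 46.5%, the solvent-only control mean plus 3 SD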;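 note: 0% = DMSO-treated cells and 100% = Gossypol at 36 µM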)", "settings": "HEK293 GAL4-SRC2 luciferase reporter, at 8.9 µM, active compounds read high"}, "[5]": {"target": "Nuclear receptor coactivator 1 (Homo sapiens) (UniProt Q15788)", "sequence (Q15788 whole entry, looked up, the tested form may be a part)": "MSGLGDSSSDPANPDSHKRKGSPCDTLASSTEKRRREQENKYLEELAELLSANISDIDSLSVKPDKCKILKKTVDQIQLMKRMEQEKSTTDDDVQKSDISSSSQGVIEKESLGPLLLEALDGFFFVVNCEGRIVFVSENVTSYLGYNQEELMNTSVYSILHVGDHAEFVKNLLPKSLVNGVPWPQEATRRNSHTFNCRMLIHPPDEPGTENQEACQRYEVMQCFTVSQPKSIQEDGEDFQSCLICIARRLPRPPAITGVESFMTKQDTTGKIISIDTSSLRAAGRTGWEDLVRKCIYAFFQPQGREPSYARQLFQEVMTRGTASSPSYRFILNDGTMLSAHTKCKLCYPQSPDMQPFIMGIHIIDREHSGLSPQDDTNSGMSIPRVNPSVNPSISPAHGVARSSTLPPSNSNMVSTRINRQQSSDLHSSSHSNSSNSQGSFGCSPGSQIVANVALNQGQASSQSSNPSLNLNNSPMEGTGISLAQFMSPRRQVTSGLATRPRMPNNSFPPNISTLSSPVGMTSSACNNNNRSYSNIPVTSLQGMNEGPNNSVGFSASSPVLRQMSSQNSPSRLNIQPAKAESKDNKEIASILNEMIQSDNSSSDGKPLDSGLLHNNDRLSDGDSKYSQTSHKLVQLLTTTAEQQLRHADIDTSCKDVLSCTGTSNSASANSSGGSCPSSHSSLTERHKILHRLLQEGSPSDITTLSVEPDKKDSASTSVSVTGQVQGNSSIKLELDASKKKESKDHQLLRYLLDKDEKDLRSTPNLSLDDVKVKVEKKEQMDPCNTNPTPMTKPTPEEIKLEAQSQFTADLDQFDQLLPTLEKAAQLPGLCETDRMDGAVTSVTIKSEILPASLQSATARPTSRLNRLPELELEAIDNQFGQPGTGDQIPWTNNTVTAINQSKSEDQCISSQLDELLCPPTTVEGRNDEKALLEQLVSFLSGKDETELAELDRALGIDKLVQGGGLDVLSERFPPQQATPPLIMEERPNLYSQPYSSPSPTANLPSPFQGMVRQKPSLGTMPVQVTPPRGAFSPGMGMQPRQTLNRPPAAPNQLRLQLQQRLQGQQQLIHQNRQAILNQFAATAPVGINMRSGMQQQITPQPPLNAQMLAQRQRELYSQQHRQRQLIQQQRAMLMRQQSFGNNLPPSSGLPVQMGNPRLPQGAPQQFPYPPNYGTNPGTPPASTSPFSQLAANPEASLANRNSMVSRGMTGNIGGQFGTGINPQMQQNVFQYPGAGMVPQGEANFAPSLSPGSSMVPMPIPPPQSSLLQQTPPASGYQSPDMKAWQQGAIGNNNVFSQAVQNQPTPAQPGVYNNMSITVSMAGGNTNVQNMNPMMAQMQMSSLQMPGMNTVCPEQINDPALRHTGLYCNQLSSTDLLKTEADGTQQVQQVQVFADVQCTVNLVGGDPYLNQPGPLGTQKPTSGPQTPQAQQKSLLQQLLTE", "assay": "NCOA1 GAL4-fusion reporter inhibition – cell-based, luminescence, quadruplicate, confirmation (AID 588820;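 active = mean inhibition above 46.68%, the untreated control wells mean plus 3 SD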;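 note: 0% = DMSO wells and 100% = gossypol 36 µM treated wells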)", "settings": "HEK293 GAL4-SRC1 luciferase reporter, at 3.6 µM, active compounds read high"}, "[6]": {"assay": "repression of VP16-driven luciferase reporter – cell-based, luminescence, high throughput, counter-screen for SRC1 inhibitor project (AID 588824)", "settings": "cell-based VP16 transactivation luciferase luminescence; at 3.6 µM; active compounds read high"}, "[7]": {"assay": "VP16-driven transactivation reporter suppression – cell-based, luminescence, HEK293, counter-screen for COUP-TFII antagonist project (AID 687007; in the data active = inhibition above about 13%)", "settings": "HEK293 Gal4-VP16 luciferase reporter, at 8.5 µM, active compounds read high"}, "[8]": {"target": "COUP transcription factor 2 (Homo sapiens) (UniProt P24468)", "sequence (P24468 whole entry, looked up)": "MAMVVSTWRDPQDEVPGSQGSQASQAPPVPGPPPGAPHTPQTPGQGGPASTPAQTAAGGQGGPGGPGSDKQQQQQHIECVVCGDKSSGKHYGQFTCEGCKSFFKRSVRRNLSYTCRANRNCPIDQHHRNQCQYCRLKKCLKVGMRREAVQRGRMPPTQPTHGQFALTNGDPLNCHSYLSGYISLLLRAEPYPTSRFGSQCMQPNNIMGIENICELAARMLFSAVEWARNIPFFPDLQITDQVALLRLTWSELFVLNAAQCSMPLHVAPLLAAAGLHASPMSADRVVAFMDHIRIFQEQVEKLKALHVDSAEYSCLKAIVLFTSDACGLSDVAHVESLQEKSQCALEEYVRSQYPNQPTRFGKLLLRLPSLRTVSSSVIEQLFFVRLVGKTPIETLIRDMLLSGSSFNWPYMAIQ", "assay": "retest of COUP-TFII reporter suppressors – cell-based, luciferase reporter, HEK293, triplicate, confirmation (AID 687008;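 active = mean inhibition over three repeats above a set limit taken from the earlier primary screen, cut at about 38% in these data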;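 note: 100% = cells given the luciferase reporter alone without the COUP-TF2 vector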)", "settings": "HEK293 NGFI-A luciferase reporter, luminescence; at 8.5 µM; active compounds read high"}}, "note": "Values without a mark were called inactive. This is one part of the list. Calls of active or inactive are those of the source. Cut-off read from the data, not from the text of the source, unless noted: active = inhibition above about 25%; inactive = the rest.", "data": [{"smiles": "O=C(NC(CSCc1ccccc1)C(=O)N/N=C/c1ccc(O)cc1O)c1ccc([N+](=O)[O-])cc1", "note": "(centres undefined)", "values": [{"measurement": "inhibition", "setting": "[1]", "result": 31.7, "unit": "%"}, {"measurement": "inhibition", "setting": "[2]", "result": "34.8% (active)"}, {"measurement": "inhibition", "setting": "[3]", "result": -26.8, "unit": "%"}, {"measurement": "inhibition", "setting": "[4]", "result": 8.58, "unit": "%"}]}, {"smiles": "O=C(Nc1cccc(Br)c1)c1cc(S(=O)(=O)N2CCOCC2)cs1", "values": [{"measurement": "inhibition", "setting": "[5]", "result": -2.57, "unit": "%"}, {"measurement": "inhibition", "setting": "[6]", "result": -2.73, "unit": "%"}]}, {"smiles": "Cc1c(C(=O)NN)nn(-c2ccc(Cl)cc2)c(=O)c1C#N", "values": [{"measurement": "inhibition", "setting": "[5]", "result": -10.1, "unit": "%"}, {"measurement": "inhibition", "setting": "[6]", "result": 5.25, "unit": "%"}]}, {"smiles": "CC(=O)OCCN1c2ccccc2Sc2cnccc21", "values": [{"measurement": "inhibition", "setting": "[1]", "result": "43.4% (active)"}, {"measurement": "inhibition", "setting": "[2]", "result": 26.4, "unit": "%"}, {"measurement": "inhibition", "setting": "[3]", "result": -4.99, "unit": "%"}, {"measurement": "inhibition", "setting": "[4]", "result": 23.7, "unit": "%"}]}, {"smiles": "COc1ccc(Nc2ncnc3ccc(C)cc23)cc1", "values": [{"measurement": "inhibition", "setting": "[5]", "result": 26.8, "unit": "%"}, {"measurement": "inhibition", "setting": "[6]", "result": 15.7, "unit": "%"}]}, {"smiles": "COCC1CCN(C(=O)c2cc(COc3cccc4cnccc34)on2)CC1", "values": [{"measurement": "inhibition", "setting": "[1]", "result": 11.1, "unit": "%"}, {"measurement": "inhibition", "setting": "[2]", "result": "37.7% (active)"}, {"measurement": "inhibition", "setting": "[3]", "result": 3.58, "unit": "%"}, {"measurement": "inhibition", "setting": "[4]", "result": 43.1, "unit": "%"}]}, {"smiles": "COC(=O)c1ccc(/C=N\\NC(=O)CC(=O)NCCc2ccccc2)cc1", "values": [{"measurement": "inhibition", "setting": "[5]", "result": -1.47, "unit": "%"}, {"measurement": "inhibition", "setting": "[6]", "result": -15.5, "unit": "%"}]}, {"smiles": "COc1ccc(-c2cc(C(=O)N(C)CC(=O)Nc3cccc(F)c3)c3ccccc3n2)cc1OC", "values": [{"measurement": "inhibition", "setting": "[5]", "result": -19.1, "unit": "%"}, {"measurement": "inhibition", "setting": "[6]", "result": -8.17, "unit": "%"}]}, {"smiles": "Cc1cc(=O)oc2cc(OCc3ccc(C(=O)N4CCN(c5ccc([N+](=O)[O-])cc5)CC4)cc3)ccc12", "values": [{"measurement": "inhibition", "setting": "[5]", "result": 10.5, "unit": "%"}, {"measurement": "inhibition", "setting": "[6]", "result": -3.02, "unit": "%"}]}, {"smiles": "CCOP(=O)(OCC)C(NC(=O)c1cccs1)c1ccccc1", "note": "(centres undefined)", "values": [{"measurement": "inhibition", "setting": "[5]", "result": -44.8, "unit": "%"}, {"measurement": "inhibition", "setting": "[6]", "result": -3.21, "unit": "%"}]}, {"smiles": "COc1ccc(COC(=O)C2=C(C)NC(=O)NC2c2ccc(OC)cc2)cc1", "note": "(centres undefined)", "values": [{"measurement": "inhibition", "setting": "[1]", "result": 11.2, "unit": "%"}, {"measurement": "inhibition", "setting": "[2]", "result": 20.8, "unit": "%"}, {"measurement": "inhibition", "setting": "[3]", "result": 12, "unit": "%"}, {"measurement": "inhibition", "setting": "[4]", "result": 33, "unit": "%"}]}, {"smiles": "Nn1c(SCC(=O)Nc2ccccc2)nnc(Cc2ccccc2)c1=O", "values": [{"measurement": "inhibition", "setting": "[5]", "result": 0.49, "unit": "%"}, {"measurement": "inhibition", "setting": "[6]", "result": 5.01, "unit": "%"}]}, {"smiles": "Cc1ccc(C(C(=O)NCc2ccccc2)N(Cc2cccs2)C(=O)c2ccc3c(c2)OCCO3)cc1", "note": "(centres undefined)", "values": [{"measurement": "inhibition", "setting": "[5]", "result": -21.8, "unit": "%"}, {"measurement": "inhibition", "setting": "[6]", "result": -1.97, "unit": "%"}]}, {"smiles": "Cc1ccc(C)c(N2CCN(C(=O)CCCCCn3c(=S)[nH]c4ccc(N5CCOCC5)cc4c3=O)CC2)c1", "values": [{"measurement": "inhibition", "setting": "[1]", "result": "60.6% (active)"}, {"measurement": "inhibition", "setting": "[2]", "result": "73.1% (active)"}, {"measurement": "inhibition", "setting": "[3]", "result": "69.7% (active)"}, {"measurement": "inhibition", "setting": "[4]", "result": "60.8% (active)"}, {"measurement": "inhibition", "setting": "[7]", "result": "15% (active)"}, {"measurement": "inhibition", "setting": "[8]", "result": "90% (active)"}]}, {"smiles": "CCN(c1cccc(C)c1)c1ncnc2nc[nH]c12", "values": [{"measurement": "inhibition", "setting": "[1]", "result": 35.9, "unit": "%"}, {"measurement": "inhibition", "setting": "[2]", "result": 21.8, "unit": "%"}, {"measurement": "inhibition", "setting": "[3]", "result": -7.68, "unit": "%"}, {"measurement": "inhibition", "setting": "[4]", "result": 28.4, "unit": "%"}]}, {"smiles": "C=CCc1ccccc1OCC(=O)N/N=C/c1ccc(OC(C)=O)cc1OC(C)=O", "values": [{"measurement": "inhibition", "setting": "[5]", "result": 16.6, "unit": "%"}, {"measurement": "inhibition", "setting": "[6]", "result": -4.05, "unit": "%"}]}, {"smiles": "CC1(C(=O)NS(=O)(=O)Cc2cccc(Cl)c2)CCN1C(=O)Cc1ccc(-c2ccccc2)cc1", "note": "(centres undefined)", "values": [{"measurement": "inhibition", "setting": "[5]", "result": -5.52, "unit": "%"}, {"measurement": "inhibition", "setting": "[6]", "result": -14.3, "unit": "%"}]}, {"smiles": "CCOc1cc(/C=C2\\COc3ccccc3C2=O)ccc1OCC(=O)N(C)C", "values": [{"measurement": "inhibition", "setting": "[1]", "result": 17.5, "unit": "%"}, {"measurement": "inhibition", "setting": "[2]", "result": 28.5, "unit": "%"}, {"measurement": "inhibition", "setting": "[3]", "result": 32.2, "unit": "%"}, {"measurement": "inhibition", "setting": "[4]", "result": 27.8, "unit": "%"}]}, {"smiles": "O=c1[nH]cnc2sc3c(c12)CCCCC3", "values": [{"measurement": "inhibition", "setting": "[5]", "result": -0.67, "unit": "%"}, {"measurement": "inhibition", "setting": "[6]", "result": -2.41, "unit": "%"}]}, {"smiles": "Cc1cccc(C)c1NC(=O)CNC(=O)Cc1c[nH]c2ccccc12", "values": [{"measurement": "inhibition", "setting": "[5]", "result": -0.57, "unit": "%"}, {"measurement": "inhibition", "setting": "[6]", "result": -1.35, "unit": "%"}]}, {"smiles": "O=C(COc1ccc(F)cc1Cl)Nc1ccc(N2CCOCC2)cc1N1CCOCC1", "values": [{"measurement": "inhibition", "setting": "[5]", "result": -16.6, "unit": "%"}, {"measurement": "inhibition", "setting": "[6]", "result": 2.25, "unit": "%"}]}, {"smiles": "Cc1cnc(C(=O)Nc2cccc3cccnc23)cn1", "values": [{"measurement": "inhibition", "setting": "[5]", "result": -34.4, "unit": "%"}, {"measurement": "inhibition", "setting": "[6]", "result": -21.9, "unit": "%"}]}, {"smiles": "COc1cc(C(=O)Nc2cccc(-c3cn4cccnc4n3)c2)cc(OC)c1OC", "values": [{"measurement": "inhibition", "setting": "[5]", "result": -27.4, "unit": "%"}, {"measurement": "inhibition", "setting": "[6]", "result": -27.3, "unit": "%"}]}, {"smiles": "CN1OC[C@@H]2CN(C(=S)NCCc3ccccc3)[C@H](c3ccc(-n4ccnc4)cc3)C[C@@H]21", "values": [{"measurement": "inhibition", "setting": "[5]", "result": -1.96, "unit": "%"}, {"measurement": "inhibition", "setting": "[6]", "result": -0.23, "unit": "%"}]}, {"smiles": "Cc1ccc(CNc2nc(-c3cccs3)nc3ccccc23)cc1", "values": [{"measurement": "inhibition", "setting": "[5]", "result": -2.3, "unit": "%"}, {"measurement": "inhibition", "setting": "[6]", "result": 14.8, "unit": "%"}]}, {"smiles": "CC1(C)CC(=O)c2sc(N)nc2C1", "values": [{"measurement": "inhibition", "setting": "[5]", "result": -9.15, "unit": "%"}, {"measurement": "inhibition", "setting": "[6]", "result": 0.81, "unit": "%"}]}, {"smiles": "CC(=O)N1CCc2c(sc(NC(=O)C3CCCN3S(=O)(=O)c3cccs3)c2C(N)=O)C1", "note": "(centres undefined)", "values": [{"measurement": "inhibition", "setting": "[5]", "result": 4.87, "unit": "%"}, {"measurement": "inhibition", "setting": "[6]", "result": -1.35, "unit": "%"}]}, {"smiles": "CC(C)c1ccc2c(c1)C(N1CCN(C)CC1)Cc1cccnc1S2", "note": "(centres undefined)", "values": [{"measurement": "inhibition", "setting": "[5]", "result": 6.3, "unit": "%"}, {"measurement": "inhibition", "setting": "[6]", "result": -5.2, "unit": "%"}]}, {"smiles": "COc1cc2c(cc1OC)CN(CC(=O)Nc1cccc([N+](=O)[O-])c1)CC2", "values": [{"measurement": "inhibition", "setting": "[5]", "result": 4.85, "unit": "%"}, {"measurement": "inhibition", "setting": "[6]", "result": 6.41, "unit": "%"}]}]}
